High-throughput results (PubChem BioAssay)
Tau fibril FP: inhibitors of human tau fibril formation; P10636; K18 P301L tau heparin fibrillization, Alexa594 FP, 6 h; actives 0.39% (n = 280,000); Potency, µM (series often up to 57.7 µM), without a hit: top-dose activity, negative = inhibition, hits mostly inhibitors; further: nearly all actives have a fitted effect of over 55% in size
Target sequence (P10636 561-689 P618L limits assumed): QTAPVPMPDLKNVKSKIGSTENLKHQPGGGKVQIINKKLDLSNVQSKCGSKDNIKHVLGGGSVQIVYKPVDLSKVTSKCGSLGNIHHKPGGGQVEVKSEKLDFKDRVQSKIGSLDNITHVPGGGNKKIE
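FP of Alexa 594-tau after heparin (20 uM) induction. Substrate: human K18 P301L, 15 uM unlabeled, 0.24 uM labeled. Buffer 100 mM sodium acetate pH 7. 6 hr, 37 C.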
Tau fluor counter: counter-screen for tau fibril formation inhibitors. tau K18 P301L Alexa594 fluorescence, heparin fibrillization. Potency, µM (highest dose often 57.7 µM), for inactives: at the highest dose activity change, negative = decrease. actives 0.93% (n = 280,000). AID 1463; further: nearly all actives have a fitted effect of over 55% in size
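Human tau K18 P301L (15 uM unlabeled, 0.24 uM Alexa 594-labeled) in 100 mM sodium acetate pH 7 with 20 uM heparin, 6 hr at 37 C. ThT 30 uM added, 1 hr ambient; Alexa 594 FP and total fluorescence read at 555/632 nm.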
VP16 counter: inhibits Gal4-VP16 luciferase reporter, ROR gamma counter-screen | Potency, µM (highest dose often 53.6 µM), inactives show top-dose activity, negative = inhibition, usual class: inhibitors | actives 3.5% (n = 310,000) | Drosophila S2 Gal4-VP16 UAS-luciferase, luminescence, 20 h;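 further: Gal4-VP16 expression switched on by copper sulfate through the metallothionein promoter; nearly all actives have a fitted effect of over 50% in size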
RORg inh: inhibitors of mouse ROR gamma transcriptional activity | Drosophila S2 Gal4-RORgamma UAS-luciferase reporter, 20 h | Potency, µM (top dose mostly 53.6 µM), without a hit: top-dose activity change, negative = inhibition, hits mostly inhibitors | actives 5.4% (n = 310,000) | P51450; further: nearly all actives have a fitted effect of over 60% in size
Target sequence (P51450 whole entry, looked up, the tested form may be a part): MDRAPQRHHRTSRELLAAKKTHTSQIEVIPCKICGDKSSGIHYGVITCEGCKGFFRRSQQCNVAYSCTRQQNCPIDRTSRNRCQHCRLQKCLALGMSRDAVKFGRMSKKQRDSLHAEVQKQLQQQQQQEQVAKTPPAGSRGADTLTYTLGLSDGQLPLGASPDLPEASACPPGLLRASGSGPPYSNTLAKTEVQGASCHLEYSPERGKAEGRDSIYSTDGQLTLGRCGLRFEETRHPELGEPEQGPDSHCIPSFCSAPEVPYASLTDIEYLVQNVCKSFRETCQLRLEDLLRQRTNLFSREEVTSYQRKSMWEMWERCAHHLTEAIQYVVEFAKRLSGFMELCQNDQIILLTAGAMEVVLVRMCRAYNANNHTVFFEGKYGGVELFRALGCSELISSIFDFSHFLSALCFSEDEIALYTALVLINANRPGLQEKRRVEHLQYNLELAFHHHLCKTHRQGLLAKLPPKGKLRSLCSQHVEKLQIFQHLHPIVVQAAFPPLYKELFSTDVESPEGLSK
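Luminescence from a UAS-regulated Photinus luciferase reporter in stably transfected Drosophila Schneider cells is measured; decreased signal marks ROR gamma inhibition. Fusion expression is induced by 700 uM copper sulfate for 20 hr.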
Tau ThT inhib: inhibitors of human tau fibril formation, thioflavin T binding | AID 1460 | actives 2.1% (n = 270,000) | recombinant tau K18 P301L (four-repeat tau fragment), heparin-induced fibrillization, ThT fluorescence | P10636 | Potency, µM (series often up to 57.4 µM), without a hit: top-dose activity, negative = inhibition, hits mostly inhibitors; further: nearly all actives have a fitted effect of over 55% in size
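In this qHTS, human K18 P301L tau is incubated with compound and heparin for 6 hr at 37 C, and Thioflavin T fluorescence then reports fibril load.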
Starred values were filed as active, the others as inactive; ? = inconclusive; . = not tested or not shown; ! = repeats disagree; [ ] = dose if it differs, or a comment. A selection: hits, their analogues and other compounds. The true share with any hit is near 7.3%. The call rests on the fitted dose curve; in most records, active means well fitted curve in the direction sought with a large enough effect; inconclusive means small, poorly fitted or top-dose-only effect, or another doubt; inactive means no such curve, though single readings can be large; an effect the other way counts as inactive or inconclusive. On the % scale 0 is the no-effect control and ±100 the full control effect; potency means the concentration at half of the fitted maximal effect.

SMILES | Tau fibril FP | Tau fluor counter | VP16 counter | RORg inh | Tau ThT inhib
NC(C(=O)O)c1ccc(P(=O)(O)O)cc1 (configuration not stated) | -2.8% | -0.5% | . | . | 3.3%
CC(=O)NCC(c1cccs1)S(=O)(=O)c1ccc(F)cc1 (configuration not stated) | . | . | 9.5% | 15.3% | .
COc1ccc(CNc2ccc(S(N)(=O)=O)cc2)c(OC)c1OC | 1.7% | -3.7% | 20µM* | ? | -2.8%
CNS(=O)(=O)c1ccc(NC(=O)C2c3ccccc3Oc3ccccc32)cc1 | -14.1% | 1.1% | -27.6% | -40.6% | 13.9%
CN1CCc2c(sc3nc(NN)n(Cc4ccccc4)c(=O)c23)C1 | -13.2% | ? | 2.2% | -4.6% | 15.8µM*
CCN(CC)c1nc2c(S(=O)(=O)c3cccc(Cl)c3)nnn2c2ccsc12 | 5.2% | -20.7% | . | . | 2.7%
Cc1sc(N/N=C/c2cccnc2)nc1-c1ccccc1 | -1.6% | ? | -5.6% | 33.2% | ?
CCOC(=O)c1cnc(-n2nc(C)cc2C)[nH]c1=O | -1.8% | -4.0% | -26.8% | 6.31µM* | -8.4%
COc1ccc(N2CCN(C(=O)CCn3c(=O)[nH]c4cc(OC)c(OC)cc4c3=O)CC2)cc1 | -4.6% | -16.6% | . | . | -15.7%
O=C1C2=C(c3ccccc31)[N+](=O)[C@@H]1CCCC[C@@H]1N2[O-] | ? | -18.1% | 4.4% | -24.6% | ?
N#Cc1ccc(C(=O)Nn2cnnc2)cc1 | . | . | 2.3% | -5.8% | .
COC(=O)c1ccccc1NC(=O)CN(c1ccc(Cl)cc1)S(=O)(=O)c1ccc(OC)cc1 | -17.7% | -17.1% | . | . | 1.5%
O=C(NC1=NCCS1)c1cc(-c2cccs2)nc2ccccc12 | -13.7% | ? | ? | 25.1µM* | -10.3%
Cc1cc(O)c(-c2ccnc3cc(-c4ccccc4)nn23)cc1Cl | ? | ? | . | . | -16.9%
O=C(c1ccccc1Cl)N1CCCC(c2nc3c(nnn3Cc3ccc(F)cc3F)c(=O)[nH]2)C1 (configuration not stated) | 5.1% | -14.6% | . | . | ?
Cc1ccc(-n2cc(CN(C)Cc3nccn3C)c(-c3ccc(F)cc3)n2)cc1 | 1.8% | -11.9% | ? | 7.94µM* | ?
COc1ccc2c(c1)CCc1c(C(=O)Nc3cc(OC)c(Cl)cc3OC)noc1-2 | -6.7% | -9.1% | . | . | -15.0%
Cc1ccccc1N=C1NN=C(c2ccccc2F)CS1 | ? | -29.7% | ? | -80.9% | 28.2µM*
COc1ccc(Cl)cc1NC(=O)Cn1c(=O)n(-c2ccc(C)cc2)c(=O)c2ccc(C(=O)NCc3ccccc3Cl)cc21 | ? | -14.2% | . | . | 7.3%
CCc1cc(C(=O)NNC(=S)Nc2cccc(C)c2)cs1 | 5.7% | -8.1% | -10.7% | ? | -17.1%
O=C(Nc1ccncc1)Nc1ccccc1Cl | . | . | -6.0% | -17.6% | .
Cc1cc(C)c(NC(=O)COC(=O)c2cccc3c2C(=O)c2ccccc2C3=O)c(C)c1 | 5.8% | ? | -15.3% | -10.2% | ?
COc1ccc(-n2c(=O)c3c(c4cc(OC)ccc4n3C)n(Cc3c(F)cccc3Cl)c2=O)cc1 | 3.6% | 6.3% | . | . | 12.8%
COCCNC(=S)N/N=C(\C)c1ccc(Cl)s1 | -5.3% | -7.6% | 3.16µM* | 0.794µM* | -4.3%
Cc1nn(C)c(Cl)c1NC(=O)OCc1ccc(F)cc1 | 6.4% | -3.9% | 1.78µM* | ? | -0.3%
SMILES | Tau fibril FP | Tau fluor counter | VP16 counter | RORg inh | Tau ThT inhib
COc1ccc(Nc2c3c(nc4nncn24)CCC3)cc1Cl | 2.3% | -2.5% | . | . | -0.1%
Cc1ccc(SCc2[nH]nc3c2C(c2ccco2)C(C#N)=C(N)O3)cc1 (configuration not stated) | ? | ? | ? | -78.8% | 20µM*
COc1cc(OC)cc(C(=O)NC(=S)Nc2ccc(Cl)c(C(=O)O)c2)c1 | -2.9% | -3.5% | -7.4% | -15.0% | -2.1%
CCOC(=O)c1cnn(-c2cc(C)c3ccccc3n2)c1N | -8.8% | -11.4% | ? | 0.112µM* | ?
CN1/C(=C\C(=O)C(F)F)C(C)(C)c2ccccc21 | 0.0% | 6.2% | 0.2% | 21.8% | -2.2%
S=C(Nc1ccccc1Oc1ccccc1)NC1CCCC1 | -2.7% | -15.1% | 7.08µM* | 3.16µM* | -2.2%
CC1CCc2nc(NC(=O)Cc3cccs3)sc2C1 (configuration not stated) | -0.4% | -12.4% | ? | ? | -7.2%
NS(=O)(=O)c1ccc(CCNC(c2ccccc2)c2ccccc2)cc1 | . | . | -3.1% | 0.6% | .
CCOC(=O)/C(C#N)=C1\SS/C(=C(/C#N)C(=O)OCC)S1 | 6.31µM* | -29.1% | 22.6% | -16.2% | 2.82µM*
COc1ccc(C(=O)/C=C/c2ccc(O)cc2)cc1 | ? | -23.2% | 2µM* | 0.316µM* | ?
O=c1ccc(-c2ccc([N+](=O)[O-])cc2)nn1-c1ccccc1 | -11.8% | -12.0% | -7.0% | 33.6% | -14.2%
N#Cc1cc(N)ccc1Sc1ccc(Cl)cc1 | -1.5% | 15.8µM*[quencher] | 5.4% | 19.3% | -15.5%
CN1CCN(C(=S)NC(=O)c2ccc(-c3ccccc3)cc2)CC1 | 3.1% | -2.4% | 0.562µM* | 0.0891µM* | -6.4%
CCCN(C(=O)CCc1nc(-c2ccccc2F)no1)c1ccc(CC)cc1 | -4.2% | -3.9% | . | . | -9.6%
CC(C)c1ccc(Nc2nc3c(S(=O)(=O)c4ccc(Br)cc4)nnn3c3ccsc23)cc1 | ? | ? | . | . | 7.5%
COc1ccc(Nc2nc(-c3ccccc3F)nc3ccccc23)cc1OC | 14.8% | 10µM*[quencher] | -11.9% | -18.6% | ?
Cc1cc(N/N=C2\CC(C)CC(C)(C)C2)nc2ccccc12 (configuration not stated) | -0.7% | -11.5% | -3.8% | 12.6µM* | ?
CC(C)(C)c1ccc(-n2nc(C#N)c(Cl)cc2=O)cc1 | 2.3% | -9.8% | 7.08µM* | 7.08µM* | ?
CCN(CC)S(=O)(=O)c1cccc(-c2n[nH]c(=S)n2/N=C/c2ccc(OC)cc2)c1 | 3.3% | ? | -10.0% | ? | -11.3%
COC(=O)C/C=C\[C@@H](C)[C@@H](/C=N\OCC[C@H]1C=C[C@H](OC(C)=O)[C@@H](COC(C)=O)O1)NS(=O)(=O)c1ccc(C)cc1 | -11.8%[11.6 µM] | -28.2%[11.6 µM] | -5.5%[10 µM] | 1.1%[10 µM] | -16.4%[11.5 µM]
O=C(N/N=C\C=C\c1ccc2c(c1)OCO2)C1COc2cc3ccccc3cc2O1 (configuration not stated) | ? | ? | ? | 7.08µM* | ?
CCOC(=O)COc1ccc(S(=O)(=O)NCc2ccncc2)cc1 | 0.1% | -5.3% | 11.2µM* | ? | -10.5%
